From PubChem BioAssay
In the library only some 1.1% were active in any assay of this set; here they are far more common.
MOR-DOR inv ag: mu-delta opioid heterodimer inverse agonism; P35372+P41143; cell-based MOR-DOR heterodimer luminescence; inhibition, % at 9.3 µM; actives 0.21% (n = 340,000); AID 504357; in the data active = inhibition above about 22%, passing the limit was not always enough;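 note: 0% = cells with DMSO and 100% = wells without cells with DMSO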
HTR5A ag ctr: activates human HTR5A in OPRM1-OPRD1 agonist counter-screen; P47898; HTR5A agonist assay, luminescence, cell-based; activation, % at 9.3 µM; actives 0.61% (n = 340,000); AID 504692; in the data active = activation mostly above about 9.5%, no sharp cut-off; inactive = mostly below about 7.6%;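 note: 0% = cells with vehicle only and 100% = reference agonist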
OPRM1-OPRD1 ag: agonists of human mu-delta opioid receptor heterodimerization. AID 504326. actives 0.3% (n = 340,000). cells, OPRM1-OPRD1 heterodimerization, luminescence. activation, % at 9.3 µM. P35372+P41143; in the data active = activation above about 18%;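 note: 0% = vehicle-treated cells and 100% = reference agonist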
HTR5A inv ctr: inverse agonist of human HTR5A in OPRM1-OPRD1 counter-screen. HTR5A cell line, luminescence, inverse agonism. inhibition, % at 9.3 µM. actives 0.083% (n = 340,000); in the data active = inhibition mostly above about 23%, no sharp cut-off; inactive = mostly below about 18%;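 note: 0% = cells with DMSO and 100% = no-cell wells with DMSO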
MOR-DOR inv conf: OPRM1-OPRD1 heterodimer inverse agonism, confirmation. actives 20% (n = 580). cells expressing OPRM1/OPRD1 heterodimer, luminescence. inhibition, % at 9.3 µM. shares compounds with MOR-DOR inv ag; in the data active = inhibition above about 32%;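 note: 0% = cells with DMSO and 100% = wells lacking cells with DMSO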
HTR5A inv count: inverse agonist of human HTR5A in OPRM1-OPRD1 counter-screen; inhibition, % at 9.3 µM; 580 tested, under 10 active; shares compounds with MOR-DOR inv ag; AID 504914; HTR5A-expressing cells, luminescence, inverse agonism; call rule not given here;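 note: 0% = cells with DMSO and 100% = no-cell wells with DMSO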
Numbers without * were called inactive; i = inactive; . = no result given.

SMILES	MOR-DOR inv ag	HTR5A ag ctr	OPRM1-OPRD1 ag	HTR5A inv ctr	MOR-DOR inv conf	HTR5A inv count
Cc1ccc(-c2cc(C(=O)N(C)CC(=O)Nc3ccccc3Br)c3ccccc3n2)o1	16	11	-3	3	.	.
C[C@@H](N)C(=O)NC[C@H]1CC[C@H](C(=O)N[C@@H](Cc2ccccc2)C(=O)O)CC1	16	2	-3	-8	.	.
CC(=O)N1c2ccc(S(=O)(=O)NCCC(=O)Nc3ccc(OC(F)(F)F)cc3)cc2CC1C (stereo not given)	9	-4	-2	-46	.	.
C=CCN1C(=O)c2ccccc2Sc2ccc(C(=O)NCCC)cc21	5	-1	-1	2	.	.
CC(C)(C)NS(=O)(=O)c1ccc(CCC(=O)NCc2ccccn2)cc1	3	-2	-1	8	.	.
COc1ccc(-c2cc(-c3ccccc3)nc(NN)n2)cc1OC	26	-10	-5	26	.	.
COc1ccc(S(=O)(=O)NNc2nc(C)cc(C)n2)cc1Br	31*	0	-6	1	-2	-8
CCCN1CCC(=NNc2ccc(C(=O)O)cc2)CC1	37*	-1	-8	26	-24	-143
Cc1cc(C)nc(-n2nc(C)c(C3(O)C(=O)Nc4ccc(F)cc43)c2N)n1 (stereo not given)	62*	-10	-14	17	53*	8
CCn1c(SCC(=O)NCC2CCCO2)nc2c([nH]c3ccccc32)c1=O (stereo not given)	-1	1	0	8	.	.
COC(=O)c1cc(NC(=O)Cc2cccs2)cc(C(=O)OC)c1	12	-2	-2	-9	.	.
Cc1ccc2oc(/N=C(\N)NC(=O)C(C)(C)C)nc2c1	45*	-9	-9	14	19	-11
CC(=O)C(Sc1nn(C)c(=S)s1)C(=O)Nc1ccccc1 (stereo not given)	72*	-11	-16	16	-266	-38
O=C1Nc2ccccc2C1=Nc1ccc(-c2nnc3n2CCCCC3)cc1	35*	-2	-7	6	40*	3
Cc1ccc(-c2ccccc2NC(=O)C2C3C=CC(C3)C2C(=O)O)o1 (stereo not given)	34*	-2	-6	-7	-39	1
COc1cccc(CN2CCCC(C(=O)c3ccc4c(c3)OCO4)C2)c1OC (stereo not given)	2	0	0	10	.	.
CC[C@]1(C(=O)OC)[C@H]2C(=O)N(Cc3ccccc3)C(=O)[C@H]2[C@H]2CN=C(SCc3ccc(C)cc3)N21	6	-4	-1	14	.	.
CC1=CC[C@@]23CCCN2C(=O)CCC[C@H]3C1	19	2	-4	-7	.	.
COCCN(C(=O)CCC(=O)Nc1cccnc1)C(C(=O)NC1CCCCC1)c1ccccc1 (stereo not given)	36*	-3	-7	11	-16	-5
CC1CCCCN1CCNC(=O)C1CCN(S(=O)(=O)N2CCCCC2)CC1 (stereo not given)	13*	8	-2	-18	-156	-19
COc1cc(C(=O)N2CCN(c3ccccc3Cl)CC2)ccc1OCC(=O)N1CCOCC1	11	-4	-3	11	.	.
Cc1cc(C)nc(-n2nc(C)c(C3(O)C(=O)Nc4ccccc43)c2N)n1 (stereo not given)	23*	-4	-4	11	-15	-4
CC(=O)Nc1ccc(S(=O)(=O)Nc2cccc3cccnc23)cc1	26	-8	-5	20	.	.
O=C(CS(=O)(=O)Cc1ccccc1)NCCc1ccc(F)cc1	5	-1	-1	-1	.	.
O=C1c2ccccc2-c2nc3ccccc3nc21	79*	-6	-16	10	-437	-10
SMILES	MOR-DOR inv ag	HTR5A ag ctr	OPRM1-OPRD1 ag	HTR5A inv ctr	MOR-DOR inv conf	HTR5A inv count
CC(C)(C)c1ccc(C(=O)N2CCN(C(=O)c3cccs3)CC2)cc1	18	1	-4	-5	.	.
COc1cc2nc(N3CCN(C(=O)[C@H]4COc5ccccc5O4)CC3)nc(N)c2cc1OC	-9	2	2	-9	.	.
NNc1nc(-c2ccccc2)cc(-c2ccc(Br)cc2)n1	70*	-11	-14	-18	78*	25
Cc1cccc2c1NC(=O)C2=Nc1ccc(Cl)cc1	55*	-5	-11	2	45*	17
O=C1Nc2ccccc2C1=Nc1ccc(F)cc1	59*	-3	-11	11	23	4
CCOc1ccc(N=C2C(=O)Nc3ccc(C)c(Br)c32)cc1	53*	-4	-10	17	83*	11
